PubChem BioAssay (NCI)
Compounds without any hit were thinned out: in the full panel of roughly 83,000, 20% have a hit.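 Compound tested at a single concentration for 48 hours in 96-well plates; a percent growth value below 10 was scored as active.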 A number with no mark means an inactive call. Active and inactive are the calls of the source.

What was measured:
Test in all cases: NCI-60 one-dose screen, 48 h (100 = growth as untreated, 0 = no growth, -100 = all killed)
Conditions in all cases: 10 µM unless noted
HCT-15 colon = test system: HCT-15 colon
HT29 colon = test system: HT29 colon
SNB-75 CNS = test system: SNB-75 CNS
SNB-19 CNS = test system: SNB-19 CNS
U251 CNS = test system: U251 CNS
PC-3 prostate = test system: PC-3 prostate
SK-MEL-5 melanoma = test system: SK-MEL-5 melanoma
UACC-62 melanoma = test system: UACC-62 melanoma
LOX IMVI melanoma = test system: LOX IMVI melanoma
SK-MEL-28 melanoma = test system: SK-MEL-28 melanoma

COc1ccc(C(O)c2cc3c(N)c(C(=O)Nc4ccc(Br)cc4)sc3nc2C)cc1 (stereo not given)
growth (HCT-15 colon): 18.2%
growth (HT29 colon): -34.2% (active)
growth (SNB-75 CNS): -10.8% (active)
growth (SNB-19 CNS): 36.1%
growth (U251 CNS): 17.2%
growth (PC-3 prostate): 18.2%
growth (SK-MEL-5 melanoma): 16.4%
growth (UACC-62 melanoma): 26.1%
growth (LOX IMVI melanoma): 33.4%
growth (SK-MEL-28 melanoma): 60%

CCCCc1ccc(Nc2nnc(SCC(=O)NC(=O)NCC)s2)cc1
growth (HCT-15 colon): 99.9%
growth (HT29 colon): 103%
growth (SNB-75 CNS): 83%
growth (SNB-19 CNS): 119%
growth (U251 CNS): 96%
growth (PC-3 prostate): 91%
growth (SK-MEL-5 melanoma): 103%
growth (UACC-62 melanoma): 78.2%
growth (LOX IMVI melanoma): 94.1%
growth (SK-MEL-28 melanoma): 105%

O=C(Nc1cccc(Cl)c1)Oc1c(Br)c(Br)c(Br)c(Br)c1Br
growth (HCT-15 colon): 98.2%
growth (HT29 colon): 91.8%
growth (SNB-75 CNS): 90%
growth (SNB-19 CNS): 101%
growth (U251 CNS): 91.9%
growth (PC-3 prostate): 59.5%
growth (SK-MEL-5 melanoma): 75.2%
growth (UACC-62 melanoma): 82.1%
growth (LOX IMVI melanoma): 88.6%
growth (SK-MEL-28 melanoma): 93.1%

O=C1CCCN1c1cccc2cccnc12
growth (HCT-15 colon): 101%
growth (HT29 colon): 103%
growth (SNB-75 CNS): 83.1%
growth (SNB-19 CNS): 91%
growth (U251 CNS): 96.4%
growth (PC-3 prostate): 107%
growth (SK-MEL-5 melanoma): 99.1%
growth (UACC-62 melanoma): 104%
growth (LOX IMVI melanoma): 95.6%
growth (SK-MEL-28 melanoma): 113%

CN(Cc1ccccc1)c1nc(Cl)c(C2CC(c3ccc(Cl)cc3)=Cc3[nH][nH]c(=O)c32)s1 (stereo not given)
growth (HCT-15 colon): 90.1%
growth (HT29 colon): 112%
growth (SNB-75 CNS): 88.1%
growth (SNB-19 CNS): 104%
growth (U251 CNS): 93.4%
growth (PC-3 prostate): 79.7%
growth (SK-MEL-5 melanoma): 88.2%
growth (UACC-62 melanoma): 89%
growth (LOX IMVI melanoma): 79.9%
growth (SK-MEL-28 melanoma): 103%

FC(F)(F)Oc1cccc(-c2cc(NCCCCCCNc3cc(-c4cccc(OC(F)(F)F)c4)nc4ccc(N5CCCC5)cc34)c3cc(N4CCCC4)ccc3n2)c1
growth (HCT-15 colon): -57.5% (active)
growth (HT29 colon): -27.7% (active)
growth (SNB-75 CNS): -4.49% (active)
growth (SNB-19 CNS): -68.3% (active)
growth (U251 CNS): -90.2% (active)
growth (PC-3 prostate): -22.2% (active)
growth (SK-MEL-5 melanoma): -62.4% (active)
growth (UACC-62 melanoma): -92.1% (active)
growth (LOX IMVI melanoma): -71.1% (active)
growth (SK-MEL-28 melanoma): -93.7% (active)

Cn1/c(=N/NC(N)=S)ccc2ccccc21
growth (HCT-15 colon): 82.3%
growth (HT29 colon): 57.9%
growth (SNB-75 CNS): 101%
growth (SNB-19 CNS): 105%
growth (U251 CNS): 97.5%
growth (PC-3 prostate): 76.7%
growth (SK-MEL-5 melanoma): 102%
growth (UACC-62 melanoma): 102%
growth (LOX IMVI melanoma): 102%
growth (SK-MEL-28 melanoma): 117%

O=C1Nc2c(ccc(Cl)c2Cl)/C1=C/c1ccccn1
growth (HCT-15 colon): 70.9%
growth (HT29 colon): 78.5%
growth (SNB-75 CNS): 84.6%
growth (SNB-19 CNS): 84.5%
growth (U251 CNS): 85%
growth (PC-3 prostate): 75.2%
growth (SK-MEL-5 melanoma): 83.1%
growth (UACC-62 melanoma): 70.5%
growth (LOX IMVI melanoma): 43.9%
growth (SK-MEL-28 melanoma): 105%

O=C1NC(=O)C(=Cc2cn(Cc3ccccn3)c3ccccc23)C(=O)N1
growth (HCT-15 colon): 102%
growth (HT29 colon): 111%
growth (SNB-75 CNS): 89.2%
growth (SNB-19 CNS): 99.7%
growth (U251 CNS): 97.2%
growth (PC-3 prostate): 94.2%
growth (SK-MEL-5 melanoma): 98.3%
growth (UACC-62 melanoma): 85.7%
growth (LOX IMVI melanoma): 96.7%
growth (SK-MEL-28 melanoma): 114%

COc1cc2nc(-c3ccc(C(F)(F)F)cc3)cc(OCCCN3CCC(O)CC3)c2cc1OC
growth (HCT-15 colon): 9.78% (active)
growth (HT29 colon): 9.01% (active)
growth (SNB-75 CNS): -7.26% (active)
growth (SNB-19 CNS): 62%
growth (U251 CNS): 46.3%
growth (PC-3 prostate): 40.6%
growth (SK-MEL-5 melanoma): -56.3% (active)
growth (UACC-62 melanoma): -31.3% (active)
growth (LOX IMVI melanoma): -74.4% (active)
growth (SK-MEL-28 melanoma): 62.7%

CCNC(=O)c1[nH]cc(-c2ccc(OC)cc2)c1-c1cc(OC)cc(OC)c1
growth (HCT-15 colon): 68.6%
growth (HT29 colon): 94.6%
growth (SNB-75 CNS): 67%
growth (SNB-19 CNS): 84%
growth (U251 CNS): 98%
growth (PC-3 prostate): 84.2%
growth (SK-MEL-5 melanoma): 61.1%
growth (UACC-62 melanoma): 48.2%
growth (LOX IMVI melanoma): 83.4%
growth (SK-MEL-28 melanoma): 87.9%

O=C(N/N=C/c1ccc(F)cc1)c1ccccc1Nc1cccc(C(F)(F)F)c1
growth (HCT-15 colon): 85.6%
growth (HT29 colon): 118%
growth (SNB-75 CNS): 99.5%
growth (SNB-19 CNS): 90.2%
growth (U251 CNS): 100%
growth (PC-3 prostate): 96.2%
growth (SK-MEL-5 melanoma): 109%
growth (UACC-62 melanoma): 101%
growth (LOX IMVI melanoma): 86.6%
growth (SK-MEL-28 melanoma): 91.2%

COc1ccccc1OCC(=O)N1CCCCCC1
growth (HCT-15 colon): 103%
growth (HT29 colon): 95.2%
growth (SNB-75 CNS): 91.4%
growth (SNB-19 CNS): 96.2%
growth (U251 CNS): 95.3%
growth (PC-3 prostate): 89.8%
growth (SK-MEL-5 melanoma): 100%
growth (UACC-62 melanoma): 99.4%
growth (LOX IMVI melanoma): 93.6%
growth (SK-MEL-28 melanoma): 101%
